# Screens deposited in PubChem BioAssay by National Center for Advancing Translational Sciences (NCATS).
# Hits are enriched below; roughly 19% of the tested compounds scored in any of these assays.
# TDP1 cell noCPT: qHTS for Inhibitors of human tyrosyl-DNA phosphodiesterase 1 (TDP1): qHTS in cells in absence of CPT | AID 686978, 2013 | DT40 Tdp1-/- hTDP1 cells, no CPT, ATP luminescence, 48 h | hit rate 15% among 420,000 | Potency, µM (highest dose often 46.2 µM), inactives show top-dose activity change, negative = growth inhibition, actives largely listed as inhibitors; also: potency is read from the fitted curve at half-maximal effect; nearly all actives have a fitted effect of over 55% in size
#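 Stably hTDP1-transfected Tdp1-null chicken DT40 cells were treated with library compounds minus camptothecin and grown for at least 48 hr at 37 °C, after which cellular ATP was quantified by luminescence.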
# IL-1B inflam inh: inhibitors of inflammasome signaling (IL-1 beta secretion); THP-1 LPS/ATP IL-1B secretion, AlphaLISA, 16 h; active compounds read low; activity change, % at 57.5 µM; hit rate 4.7% among 360,000; in the data active = activity change below about -50%; inconclusive = mostly about -30% to -49%
#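 THP-1 cells pretreated 1 hr with compounds (up to 57.5 uM final), then stimulated with LPS (250 ng/mL final) plus ATP (1.25 mM final); secreted IL-1B measured by AlphaLISA after 16 hr, decreased signal indicating inhibition.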
# HT1080-NT tox: kills 2HG-producing HT-1080-NT fibrosarcoma cells; HT-1080-NT fibrosarcoma viability, CellTiter-Glo ATP luminescence, 48 h; Potency, µM (doses to about 46.1 µM), for the others: at the top dose activity, negative = less viability, actives largely listed as cytotoxic; hit rate 1.6% among 360,000; AID 686970;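 also: NT is the 2HG producing partner of a matched IDH1 knockdown line; potency is read from the fitted curve at half-maximal effect; 0% = DMSO-treated cells and -100% = media-only wells without cells; nearly all actives have a fitted effect of over 55% in size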
#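 Read-out is CellTiter-Glo luminescence after 10 minutes at room temperature, following 48 hours' compound treatment of HT-1080-NT cells (750 cells/well, RPMI, 5% FBS, 37 degrees C).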
# HT1080 IDH1KD tx: HT-1080 IDH1 knockdown cell toxicity (counter line); HT-1080 IDH1 knockdown viability, ATP luminescence, 48 h; Potency, µM (top dose mostly 46.1 µM), for inactives: at the highest dose activity, negative = toxicity, usual class: cytotoxic; hit rate 2% among 360,000;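 also: potency is read from the fitted curve at half-maximal effect; 0% = DMSO wells and -100% = cell-free medium wells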
#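 % activity derives from luminescence (CellTiter-Glo), normalised to DMSO and no-cell wells. HT-1080-IDH1KD cells, 750/well, had 48 h compound exposure at 37 °C.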
# DT40 TDP1 CPT: DT40-hTDP1 cell growth loss with CPT. chicken DT40 Tdp1-/-;hTDP1 cells + 20 nM CPT, ATP luminescence, 48 h. Potency, µM (series often up to 46.2 µM), for the others: at the top dose activity change, negative = growth inhibition, most hits filed as inhibitors. hit rate 12% among 420,000. AID 686979; also: potency is read from the fitted curve at half-maximal effect; nearly all actives have a fitted effect of over 55% in size
#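 Chicken DT40 Tdp1-/- cells stably complemented with human TDP1 were seeded at 400 cells/well in medium containing 20 nM camptothecin, exposed to pin-transferred compounds, and grown at 37 °C for at least 48 hr. Viability was read as ATP luminescence.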
# Numbers without * were called inactive; ? = inconclusive; · = not tested or not shown; ! = not confirmed by another sample; [ ] = dose if it differs, or a comment. Unless noted, calls follow the shape of the dose curve; as a rule, active = well fitted curve in the direction sought with a large enough effect; inconclusive = small, poorly fitted or top-dose-only effect, or another doubt; inactive = no such curve, though single readings can be large; an effect the other way counts as inactive or inconclusive. Unless noted, % is scaled to controls: 0 for no effect and ±100 for the full control effect.
SMILES,TDP1 cell noCPT,IL-1B inflam inh,HT1080-NT tox,HT1080 IDH1KD tx,DT40 TDP1 CPT
N#CSCC(=O)N1c2ccccc2CCc2ccccc21,7.31µM*,-51.2*,?,23.1µM*,5.8µM*
Cc1ccc(C)c(NC(=S)NCCc2cnc[nH]2)c1,-12.2%,·,3.1%,23.2%,1.5%
CN(C)CC/C=C1/c2ccccc2Sc2ccc(Cl)cc21,29.1µM*!,-62.7*!,?,?,?
COc1ccc(S(=O)(=O)Nc2ccccc2OC)cc1N=Nc1c(O)[nH]c(=S)[nH]c1=O,?,0.1,14.6µM*,11.6µM*,?
COc1ccc(NC(=O)N2CC3(CCN(C(=O)Oc4ccccc4)CC3)C2)cc1,-29.5%,·,·,·,-7.2%
CSc1ccccc1C(=O)C1CCCN(Cc2cccc(C)n2)C1 (configuration not stated),?,-75.3*,?,?,?
CCC(C)C(=O)OC1C(O)C2C(CN3CC(C)CCC3[C@]2(C)O)C2C[C@]34O[C@@]5(O)C(OC(=O)C(C)(O)CC)CCC3(C)C5C(OC(C)=O)C(OC(C)=O)C4[C@@]21O (some centres not stated),4.3%,·,·,·,0.8%
CN(C[C@H](Cc1ccccc1)N(C[C@H](Cc1ccccc1)N(CCC(C)(C)C)N=O)N=O)N=O,?,-1.3,-3.0%,-3.1%,18.4µM*
O=S(=O)(c1ccccc1)N1Cc2ccccc2-n2nncc2C1,20.6µM*,3.3,1.9%,-0.8%,?
CC1(C)Cc2c(c(N3CCOCC3)nc3snc(N)c23)CO1,2.51µM*,-107.5*,11.2µM*,20µM*,2.82µM*
CC(C)C[C@H](NC(=O)[C@H](Cc1ccccc1)NC(=O)CNC(=O)[C@H](CS)N(C(=O)[C@@H](N)Cc1ccc(O)cc1)C(C)(C)C)C(=O)N([C@H](C(=O)O)[C@H](C)O)C(C)(C)C,-4.2%[4.12 µM],·,·,·,-4.6%[4.12 µM]
N#C/C(N)=C(/N)C#N,-8.9%,-5.3,3.5%,0.0%,-20.1%
O=c1[nH]c(=S)[nH]c(O)c1N=Nc1ccc2c(c1)OCO2,-3.1%,14.7,-21.6%,-18.1%,?
CN(C)S(=O)(=O)c1ccc(C(=O)NCCSc2c(-c3ccccc3)[nH]c3ccccc23)cc1,6.51µM*,·,·,·,6.51µM*
CC(=O)Nc1cccc(-c2ccnc3c2CC(C(=O)NCc2ccco2)O3)c1 (configuration not stated),1.64µM*,23.1,?,2.31µM*,1.84µM*
COc1ccc(OC)c(CN2CCN(C(=O)Cc3ccccc3)CC2)c1,-3.4%,5.4,-12.7%,-1.1%,-20.8%
O=C1NCN(c2ccccc2)C12CCN(C[C@H]1COc3ccccc3O1)CC2,-24.8%,·,·,·,8.8%
CCC(C)C1NC(=O)C2CCCN2C(=O)C(CC(C)C)OC(=O)CCNC(=O)C(C)N(C)C(=O)C(C(C)C)N(C)C1=O (configuration not stated),4.11µM*,-13.6,18.4µM*,23.1µM*,3.26µM*
COC(=O)[C@@H](N)CCCN/C(N)=N/[N+](=O)[O-],-23.6%,·,·,·,?
COc1ccc(N2C(=O)/C(=C/c3ccc(C)o3)C(=O)NC2=S)c(OC)c1,?,8.6,7.6%,-3.7%,20.6µM*
CC12Cc3cnoc3C=C1CCC1C2CCC2(C)C1CCC2(C)O (configuration not stated),?,-50.2*,2.7%,1.5%,?
COc1ccc(N2CCN(C(=O)c3cc(=O)[nH]c4ccccc34)CC2)cc1,?,22.9,2.8%,0.0%,5.3%
Fc1ccccc1CNC1CN2CCC1CC2 (configuration not stated),?,-7.1,8.8%,29.7%,?
CCOC(=O)C1CCN(C(C)C(=O)c2c(C)[nH]c3cc(C)ccc23)CC1 (configuration not stated),-7.9%,-9.5,-4.7%,-2.1%,3.1%
CC(=O)OCC12CC(OC(=O)CC(C)C)C(C)=CC1OC1C(O)C(OC(C)=O)C2(C)C12CO2 (configuration not stated),0.0231µM*,-83.2*,0.259µM*,·,0.0231µM*
